# Shown are actives, neighbours in structure and some others; about 3.7% of the full set was active somewhere.
# Autofluor counter: counter-screen for toxin protease inhibitors: compound fluorescence. compound autofluorescence counterscreen, microsphere flow cytometry; hits give high values. AID 624483. fluorescence intensity (test concentration not listed). 360,000 compounds, 3.1% hits; in the data active means fluorescence intensity above about 16000; inconclusive means no clear call, values can overlap the other calls
# MazF activator: activators of E. coli MazEF toxin-antitoxin RNase, primary screen, biochemical, fluorescence, uHTS; Endoribonuclease toxin MazF (Escherichia coli (strain K12)), P0AE70; AID 504720, 2011; 350,000 compounds, 0.32% hits; FAM/BHQ RNA-DNA oligo cleavage fluorescence, 5 h; activation, % at 20 µM; in the data active means activation above about 50%
# BoNT-A LC inh2: BoNT/A light chain protease inhibitors, primary screen, biochemical, flow cytometry, MLPCN library | Botulinum neurotoxin type A light chain protease (Clostridium botulinum A str. ATCC 3502) | 360,000 compounds, 0.17% hits | inhibition, % at 10 µM | multiplex microsphere protease substrate cleavage | AID 588499, 2011; further: plate controls were buffer without enzyme for full effect and enzyme alone for no effect
# Anthrax LF prot: Bacillus anthracis LF protease inhibitors, primary screen, biochemical, multiplex microsphere, MLPCN library. Lethal factor (Bacillus anthracis), P15917. multiplex microsphere protease cleavage assay. inhibition, % at 10 µM. 360,000 compounds, 0.12% hits; further: plate controls were buffer without enzyme for full effect and enzyme alone for no effect
# Target sequence (P15917 whole entry, looked up): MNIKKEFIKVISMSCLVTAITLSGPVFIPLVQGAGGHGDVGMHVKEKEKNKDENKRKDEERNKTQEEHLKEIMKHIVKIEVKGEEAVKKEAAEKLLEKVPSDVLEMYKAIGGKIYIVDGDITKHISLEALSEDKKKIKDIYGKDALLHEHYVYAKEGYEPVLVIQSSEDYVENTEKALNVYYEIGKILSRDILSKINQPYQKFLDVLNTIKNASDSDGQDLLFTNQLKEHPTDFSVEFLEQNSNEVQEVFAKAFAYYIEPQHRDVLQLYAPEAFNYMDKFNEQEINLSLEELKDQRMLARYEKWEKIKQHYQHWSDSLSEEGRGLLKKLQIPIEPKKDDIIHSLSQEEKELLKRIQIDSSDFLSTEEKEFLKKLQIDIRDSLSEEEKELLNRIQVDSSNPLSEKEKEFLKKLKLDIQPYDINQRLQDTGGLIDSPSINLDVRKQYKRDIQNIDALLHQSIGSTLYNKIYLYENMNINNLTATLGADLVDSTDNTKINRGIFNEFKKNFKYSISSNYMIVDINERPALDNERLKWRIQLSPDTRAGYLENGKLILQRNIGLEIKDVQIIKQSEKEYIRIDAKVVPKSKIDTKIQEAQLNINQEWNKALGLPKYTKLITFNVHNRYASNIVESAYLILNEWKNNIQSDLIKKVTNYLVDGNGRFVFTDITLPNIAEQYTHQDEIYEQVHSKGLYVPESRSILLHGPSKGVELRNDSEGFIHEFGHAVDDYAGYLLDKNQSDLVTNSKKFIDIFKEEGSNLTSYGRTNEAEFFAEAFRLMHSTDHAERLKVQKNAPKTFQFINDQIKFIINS
# BoNT-F LC inh: BoNT/F light chain protease inhibitors, primary screen, biochemical, flow cytometry, MLPCN library; Multiplex microsphere protease cleavage assay; 360,000 compounds, 0.22% hits; inhibition, % at 10 µM; in the data active means inhibition above about 35%, passing the limit was not always enough; inconclusive means no clear call, values can overlap the other calls; further: plate controls were buffer without enzyme for full effect and enzyme alone for no effect
# * hit, by the source's call; ? = inconclusive; / = no result given; + = active, no number. Unless noted, no stated cut-off is given here; in the data, active means inhibition above about 30%; inconclusive means no clear call, values can overlap the other calls; inactive means below that.
SMILES,Autofluor counter,MazF activator,BoNT-A LC inh2,Anthrax LF prot,BoNT-F LC inh
CN(C(=O)c1cccc(NC(=O)Cc2ccc(NC(=O)C3CCCN(C(=O)CCc4ccccc4)C3)cc2)c1)C1CCCCC1 (centres undefined),4424,-23.0,0.5,-3.5,-3.9
Cc1cc(/C=C2\C(=O)NC(=O)N(c3ccc(Br)cc3)C2=O)c(C)n1C,2729,86.7*,0.2,-0.7,-3.5
CCOc1ccc(-c2nnc3n2N=C(c2ccc(OC)cc2)CS3)cc1,19797*,10.4,6.3,3.7,10.5
COc1ccc(S(=O)(=O)N2CCC(C(=O)NCC3CCCO3)CC2)cc1 (centres undefined),20959*,-5.5,6.0,-0.1,5.3
Cc1nn(-c2ccc(Cl)cn2)c2c1C(=O)CC(C)(C)C2Br (centres undefined),3889,-0.5,-0.6,-1.4,-5.1
CC(C)(C)NC(=O)CSc1n[nH]c(=O)n1-c1ccccc1,20863*,-0.6,-1.5,-3.3,-2.4
O=C(COC(=O)c1cccnc1)c1ccc(Cl)cc1,19665*,4.9,0.2,0.0,0.0
O=C1NC[C@@H](CCCCN2C[C@H](Cc3ccccc3)N(CCc3ccc(O)cc3)C(=O)C2=O)N(Cc2ccccc2)C1=O,6094,/,0.2,1.0,-4.0
CC(=O)c1cnc(N2CCCCC2)nc1C,21581*,-0.6,1.7,-0.4,3.8
COc1cccc(NC(=O)C2(C)CCCN2C(=O)C(C)C)c1OC (centres undefined),3721,/,-0.6,6.0,0.2
COC(=O)NC1CCS(=O)(=O)C1 (centres undefined),17672*,-0.6,?,-4.3,-7.0
Oc1ccc(CN2CCc3ccccc3C2)c2cccnc12,16689*,4.2,-2.2,-3.2,-12.0
COC(=O)c1ccc(NC(=O)C[n+]2ccccc2C)cc1,4007,7.9,-1.0,5.3,-32.3
CCc1nc2c(OCc3ccc(F)c(F)c3)cccn2c1N(C)C(=O)c1cccs1,4039,/,-0.3,-2.6,-1.5
COc1cccc(C(=O)COC(=O)c2cccs2)c1,5610,-2.2,-0.9,-0.7,10.1
Cc1ccc(Cl)cc1NC(=O)CON=C(N)c1ccccc1,3846,-2.7,7.5,-1.1,12.5
FC(F)(F)c1cc(-c2ccco2)nc(N2CCN(c3ccccc3)CC2)n1,25233*,4.6,-6.2,-3.9,-7.4
CCCCN(C)C(=O)CNC(=O)c1nn(-c2ccc(OC)cc2OC)c(=O)c2ccccc12,3196,7.9,2.1,4.6,20.8
CCN(c1ccccc1)S(=O)(=O)c1ccc(C(=O)Nc2cc(C)ccn2)cc1,8139,-6.1,-3.9,-3.4,-6.9
CC(C)Oc1ccc(F)cc1-c1cc(C(=O)Nc2ccc(C(C)(C)C)cc2)[nH]n1,2972,/,-0.3,0.1,-6.7
CCn1c(COc2ccccc2)nnc1SCC(=O)CC(=O)Nc1ccccc1OC,21864*,1.4,1.8,-1.1,2.1
CN1C2CCC1/C(=C/c1cccn1C)C(=O)/C2=C\c1cccn1C,7871,+,14.7,17.2,7.8
CC(=O)NCCNC(=O)C1(C)Cc2c(-c3cccc(NC(C)=O)c3)ccnc2O1 (centres undefined),3577,/,-0.3,2.3,-8.7
CC(C(=O)Nc1sc2c(c1C(=O)NCc1ccco1)CCCC2)N1C(=O)c2ccccc2C1=O (centres undefined),3525,-13.6,-1.1,-2.4,-9.3
C=CCn1c(N)c(C(=O)NC2CCCCC2)sc1=S,23947*,2.7,-1.2,0.4,-1.5
SMILES,Autofluor counter,MazF activator,BoNT-A LC inh2,Anthrax LF prot,BoNT-F LC inh
CC(=O)c1ccc2ccccc2c1OC(=O)c1ccncc1,3888,6.6,-0.1,-5.2,-2.8
CC(=O)c1c(C)oc2c1cc(NS(=O)(=O)c1ccc(C(=O)O)cc1)c1ccccc12,3987,78.6*,4.1,3.6,3.7
C=CCN=C(NC#N)SCC(=O)NCc1ccccc1,4977,5.3,1.3,-2.0,-8.0
CC(=O)Nc1ccc(OC(=O)c2cccs2)cc1,16646*,-3.6,?,-1.2,-4.6
CCCCCNC(=O)c1ccccc1SC,16772*,-3.2,-2.0,-2.0,-3.8
Cc1c(C(=O)NCc2ccc3c(c2)OCO3)oc2ccccc12,20346*,4.2,4.4,-9.3,3.2
CCc1c(C)c2ccc(OCC(=O)NCC3CCC(C(=O)O)CC3)cc2oc1=O (centres undefined),5900,0.6,-0.4,-9.6,-2.1
COc1cccc(OC)c1-c1nn2c(-c3ccccc3Cl)nnc2s1,21844*,4.4,0.3,0.2,1.7
O=C(CC1c2ccccc2C=C(c2ccsc2)N1c1ccc(-c2cccnc2)cc1)C1CC1 (centres undefined),5151,/,4.1,0.8,-4.6
CC(C)C(c1nnnn1C(C)(C)C)N1CCOCC1 (centres undefined),3708,5.0,0.3,-2.5,-7.8
CN(CC(=O)Nc1ccc(F)cc1)C(=O)CN1C(=O)NC(CCc2ccccc2)C1=O (centres undefined),3723,0.9,0.0,1.7,0.3
O=S(=O)(NCC1CCCO1)c1ccc(S(=O)(=O)N(Cc2ccc(F)cc2)C2CCCCC2)cc1 (centres undefined),21632*,-6.0,1.8,-0.2,4.7
Cc1ccc(OC(=O)c2cccnc2)cc1,3059,-4.3,-0.6,-4.8,-0.5
CN(C)c1ccc2nc3ccc(=O)cc-3sc2c1,2898,-2.7,3.9,-2.0,-3.4
CC(=O)c1ccc(N2CCN(C(=O)C3(S(=O)(=O)c4ccc(Cl)cc4)CC3)CC2)cc1,19219*,-4.3,0.2,-1.4,-0.3
CN(C)c1ccc(N=Cc2nc(-c3ccccc3)oc2OC(=O)c2ccccc2)cc1,2521,353.6*,1.5,-1.4,-0.9
Cc1cc(C)n(C(=O)CSc2nc3ccccc3o2)n1,20678*,-4.2,-2.7,1.7,-4.9
Cc1onc(-c2c(F)cccc2Cl)c1C(=O)NCCCN1CCOCC1,20261*,-5.1,?,2.5,1.3
COc1ccc(Cl)cc1NC(=O)CSc1cccc[n+]1[O-],3382,1.7,-0.1,3.6,1.6
O=C(CCn1nnc2ccccc21)OCC(=O)c1ccc(F)cc1,3609,7.1,-0.7,1.0,3.0
O=C1NC(=O)c2cc(NC(=O)C3CCCO3)ccc21 (centres undefined),22178*,-3.7,?,-3.9,-1.2
CCCc1cn(S(=O)(=O)c2ccc(OC)cc2OC)nc1N,17146*,3.1,-3.7,-3.1,-6.5
CC1(C)CC(=O)c2cnc(NC(=O)CSc3nc4ccccc4o3)nc2C1,5209,13.6,-1.2,-3.3,-33.4
CC(NC(=O)c1csc2ccccc12)C1CCCO1 (centres undefined),16909*,9.7,?,1.0,-4.2

# Compound activity from PubChem.
